According to PubChem BioAssay (Tox21):
Results filed as inconclusive are left out. Active and inactive are the calls of the source. Unless noted, calls come from the whole dose curve.

Assays:
[1] = qHTS assay to identify small molecule antagonists of the estrogen related receptor (ERR) signaling pathway (AID 1224819; active = well fitted curve in the direction sought with a large enough effect in the repeat runs; an effect the other way counts as inactive or inconclusive; note: nearly all actives have a fitted effect of over 50% in size; note: potency is the fitted concentration of half-maximal effect)
In short: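 ERR reporter cells were plated at 2,000 cells/well and left 6 h at 37 C/5% CO2 before pin-tool transfer of compounds in DMSO. After 18 h at 37 C, One-Glo was added and luminescence was read 30 min later at room temperature.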

[2] = qHTS assay to identify small molecule agonists of the estrogen related receptor (ERR) signaling pathway (AID 1224820; active = well fitted curve in the direction sought with a large enough effect in the repeat runs; an effect the other way counts as inactive or inconclusive)
In short: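 After 6 h plating (2,000 cells/well) and 18 h compound treatment at 37 C, ERR cells were lysed with One-Glo and luminescence read after 30 min at room temperature.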

[3] = qHTS assay to identify small molecule agonists of the estrogen related receptor signaling pathway with the pleiotropic PPARgamma coactivator (PGC) (AID 1224823; active = well fitted curve in the direction sought with a large enough effect in the repeat runs; an effect the other way counts as inactive or inconclusive)
In short: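 Luminescence from One-Glo reagent (30 min, room temperature) was read after 18 h compound treatment at 37 C of PGC/ERR cells plated 6 h beforehand; compounds delivered in DMSO by pin tool.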

[4] = qHTS assay to identify small molecule agonists of the estrogen related receptor signaling pathway with the pleiotropic PPARgamma coactivator (PGC) from Tox21 10K library (AID 1224842; active = well fitted curve in the direction sought with a large enough effect in the repeat runs; an effect the other way counts as inactive or inconclusive; note: nearly all actives have a fitted effect of over 15% in size)
In short: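 PGC/ERR reporter cell line, 2,000 cells per well, incubated 6 h at 37 C before 23 nL compound in DMSO was added. After 18 h at 37 C, One-Glo luminescence read following 30 min at room temperature.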

[5] = qHTS assay to identify small molecule agonists of H2AX (AID 1224845; active = well fitted activation curve with a large enough effect in the signal ratio in the repeat runs, not every such curve was filed as active; the % refers to the signal ratio)
In short: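 Wild-type CHO-K1 cells, plated overnight, exposed 3hr at 37C to 15 concentrations (0.76% DMSO final). Lysed, then HTRF anti-pH2AX (S139) cryptate and anti-H2AX-d2 antibodies, 24 hr room temperature; 665/620 nm emission read.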

[6] = target: Acetylcholinesterase (Homo sapiens) (UniProt P22303); experiment: Acetylcholinesterase (AChE) small molecule antagonists: colormetric cell-based qHTS assay (AID 1347395); note: nearly all actives have a fitted effect of over 30% in size
Chain of Acetylcholinesterase (Homo sapiens) (P22303 whole entry, looked up): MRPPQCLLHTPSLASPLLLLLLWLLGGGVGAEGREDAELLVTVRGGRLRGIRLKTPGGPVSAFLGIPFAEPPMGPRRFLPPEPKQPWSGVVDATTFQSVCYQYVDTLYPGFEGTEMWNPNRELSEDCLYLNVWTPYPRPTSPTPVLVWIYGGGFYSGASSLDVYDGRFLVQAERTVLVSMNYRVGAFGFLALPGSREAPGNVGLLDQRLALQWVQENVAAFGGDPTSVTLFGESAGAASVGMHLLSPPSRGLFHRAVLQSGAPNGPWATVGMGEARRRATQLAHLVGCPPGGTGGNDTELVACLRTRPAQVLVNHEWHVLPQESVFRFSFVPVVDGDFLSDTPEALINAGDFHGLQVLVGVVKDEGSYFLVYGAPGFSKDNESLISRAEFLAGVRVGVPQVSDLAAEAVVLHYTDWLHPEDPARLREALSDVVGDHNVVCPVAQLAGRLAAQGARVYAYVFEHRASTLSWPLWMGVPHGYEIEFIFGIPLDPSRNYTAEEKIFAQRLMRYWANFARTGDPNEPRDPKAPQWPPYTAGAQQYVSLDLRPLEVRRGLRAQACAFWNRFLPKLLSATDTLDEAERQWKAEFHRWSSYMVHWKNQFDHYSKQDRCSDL
In short: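 After overnight attachment at 37 C, SH-SY5Y cells get 30 min compound exposure; detection cocktail (acetylthiocholine, DTNB) then incubates 90 min at 37 C, and absorbance reflects AChE-generated thiocholine.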

[7] = target: Acetylcholinesterase (Homo sapiens) (UniProt P22303); experiment: Acetylcholinesterase (AChE) small molecule antagonists: enzyme-based qHTS assay (AID 1347397); conditions: Potency: AChE enzyme activity inhibition; outcome: AChE enzyme activity inhibition; note: nearly all actives have a fitted effect of over 55% in size
In short: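 In this quantitative HTS, compounds from the Tox21 10K collection were preincubated 30 min at ambient temperature with recombinant human AChE dispensed at 50 mU/mL. Hydrolysis of acetylthiocholine was then followed for 10 min by DTNB colour development.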

[8] = target: Acetylcholinesterase (Homo sapiens) (UniProt P22303); experiment: Acetylcholinesterase (AChE) small molecule antagonists: fluorescence cell-based qHTS assay (AID 1347398); conditions: Potency: AChE activity; outcome: AChE activity; note: nearly all actives have a fitted effect of over 50% in size
In short: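 Cells (SH-SY5Y) attached overnight, were dosed with compound or DMSO vehicle for 30 min at 37 C, and then incubated 40 min at room temperature with acetylthiocholine and Thiolite Green; green fluorescence indexed AChE activity.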

[9] = target: Acetylcholinesterase (Homo sapiens) (UniProt P22303); experiment: Acetylcholinesterase (AChE) small molecule antagonists: enzyme-based qHTS assay with human liver microsomes (AID 1347399); conditions: Potency: qHTS inhibition; outcome: qHTS inhibition; note: nearly all actives have a fitted effect of over 60% in size
In short: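 Recombinant human AChE (50 mU/mL in the enzyme mix) and human liver microsomes (0.25 mg/mL final) were preincubated with compound and NADPH (0.25 mg/mL final) for 30 min at 37 C. Acetylthiocholine/DTNB was then added; thiocholine was read colorimetrically after 10 min at room temperature.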

[10] = system: estrogen-related receptor alpha (ERRalpha) with PGC-1alpha coactivator, human; experiment: qHTS assay to identify small molecule antagonists of the estrogen related receptor signaling pathway with the pleiotropic PPARgamma coactivator (PGC) (AID 1224821);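 note: series mostly up to about 46 µM; lower luminescence signal means antagonism of PGC/ERR signalling; nearly all actives have a fitted effect of over 50% in size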
In short: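 Luminescence from One-Glo luciferase reagent (30 min, room temperature) measured after 18 h compound treatment at 37 °C. Cells carry the PGC/ERR reporter and were seeded 6 h prior to dosing.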

[11] = qHTS assay for small molecule agonists of the p53 signaling pathway (AID 651631); note: nearly all actives have a fitted effect of over 15% in size
In short: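 Beta-lactamase reporter activity under p53 response elements was quantified in HCT-116 cells by FRET fluorescence, following 16 h incubation with test compounds at 37 °C and 2 h substrate development at room temperature.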

[12] = Caspase-3/7 induction in HepG2 cells by small molecules, qHTS assay (AID 1346978; active = well fitted curve in the direction sought with a large enough effect in the repeat runs; an effect the other way counts as inactive or inconclusive; note: nearly all actives have a fitted effect of over 15% in size)
In short: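 Wild-type HepG2 cells, 2,000/well, settled 5 hr at 37 C and 5% CO2, then compound-treated for 17 hr; caspase-3/7 activity read by luminescent Caspase-Glo 3/7 after 30 min at room temperature.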

[13] = target: Glucocorticoid receptor (Homo sapiens) (UniProt P04150); experiment: qHTS assay to identify small molecule antagonists of the glucocorticoid receptor (GR) signaling pathway (AID 720692; active = well fitted inhibition curve with a large enough effect in the signal ratio in the repeat runs, not every such curve was filed as active; the % refers to the signal ratio)
Chain of Glucocorticoid receptor (Homo sapiens) (P04150 whole entry, looked up): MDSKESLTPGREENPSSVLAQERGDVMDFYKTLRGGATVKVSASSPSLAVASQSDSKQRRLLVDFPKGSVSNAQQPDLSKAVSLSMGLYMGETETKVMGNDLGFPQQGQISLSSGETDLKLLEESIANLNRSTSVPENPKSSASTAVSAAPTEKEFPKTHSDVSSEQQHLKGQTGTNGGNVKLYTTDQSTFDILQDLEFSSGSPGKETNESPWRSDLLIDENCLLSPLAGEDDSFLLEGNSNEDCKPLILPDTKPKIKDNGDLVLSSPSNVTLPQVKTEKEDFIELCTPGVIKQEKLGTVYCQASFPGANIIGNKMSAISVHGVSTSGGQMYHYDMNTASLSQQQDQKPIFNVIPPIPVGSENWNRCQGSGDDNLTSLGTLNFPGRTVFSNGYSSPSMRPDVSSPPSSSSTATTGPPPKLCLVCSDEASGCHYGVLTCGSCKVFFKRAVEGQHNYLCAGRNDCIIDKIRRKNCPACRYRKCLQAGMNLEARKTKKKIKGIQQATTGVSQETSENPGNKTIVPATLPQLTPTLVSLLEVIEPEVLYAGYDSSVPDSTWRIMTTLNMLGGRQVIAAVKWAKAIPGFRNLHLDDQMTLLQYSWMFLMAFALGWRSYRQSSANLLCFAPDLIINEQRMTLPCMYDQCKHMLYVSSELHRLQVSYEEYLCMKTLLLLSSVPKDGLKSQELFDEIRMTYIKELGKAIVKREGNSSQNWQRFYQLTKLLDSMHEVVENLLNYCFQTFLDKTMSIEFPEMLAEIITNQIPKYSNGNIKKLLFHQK
In short: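 GRE-bla HeLa line, dex-stimulated (5 nM final). Compound exposure 18 h, 37 C. Beta-lactamase FRET read after 2 h RT substrate.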

[14] = qHTS assay to identify small molecule antagonists of the estrogen receptor alpha (ER-alpha) signaling pathway using the BG1 cell line in the presence of 0.1 nM 17-beta-estradiol - cell viability counter screen (AID 1259241; active = well fitted curve in the direction sought with a large enough effect in the repeat runs; an effect the other way counts as inactive or inconclusive; note: nearly all actives have a fitted effect of over 40% in size)
In short: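 In this screen, hormone-deprived VM7Luc4E2 cells were seeded at 4,000 per well, dosed with compound and 0.1 nM estradiol final, and incubated 22 hr at 37C and 5% CO2; fluorogenic live-cell protease signal reported viability.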

[15] = qHTS assay to identify small molecule antagonists of the androgen receptor (AR) signaling pathway using the MDA cell line in the presence of 0.5 nM R1881 - cell viability counter screen (AID 1259242; active = well fitted curve in the direction sought with a large enough effect in the repeat runs; an effect the other way counts as inactive or inconclusive; note: nearly all actives have a fitted effect of over 45% in size)
In short: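 Human breast carcinoma MDA-kb2 cells, cultured without CO2, receive compounds alongside 0.5 nM (final) R1881 agonist. After 16 hr at 37C, viability is taken as live-cell protease signal.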

[16] = target: Glucocorticoid receptor (Homo sapiens) (UniProt P04150); experiment: qHTS assay to identify small molecule agonists of the glucocorticoid receptor (GR) signaling pathway (AID 720691; active = well fitted activation curve with a large enough effect in the signal ratio in the repeat runs, not every such curve was filed as active; the % refers to the signal ratio)
In short: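 A HeLa cervical cancer line expressing GR and a glucocorticoid response element-driven beta-lactamase gene is treated with compounds for 18 h; LiveBLAzer B/G FRET substrate is then applied and fluorescence read.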

[17] = target: Androgen receptor (Homo sapiens) (UniProt P10275); experiment: qHTS assay to identify small molecule agonists of the androgen receptor (AR) signaling pathway using the MDA cell line (AID 743040; active = well fitted curve in the direction sought with a large enough effect in the repeat runs; an effect the other way counts as inactive or inconclusive; note: nearly all actives have a fitted effect of over 20% in size; note: potency is the fitted concentration of half-maximal effect)
Chain of Androgen receptor (Homo sapiens) (P10275 whole entry, looked up): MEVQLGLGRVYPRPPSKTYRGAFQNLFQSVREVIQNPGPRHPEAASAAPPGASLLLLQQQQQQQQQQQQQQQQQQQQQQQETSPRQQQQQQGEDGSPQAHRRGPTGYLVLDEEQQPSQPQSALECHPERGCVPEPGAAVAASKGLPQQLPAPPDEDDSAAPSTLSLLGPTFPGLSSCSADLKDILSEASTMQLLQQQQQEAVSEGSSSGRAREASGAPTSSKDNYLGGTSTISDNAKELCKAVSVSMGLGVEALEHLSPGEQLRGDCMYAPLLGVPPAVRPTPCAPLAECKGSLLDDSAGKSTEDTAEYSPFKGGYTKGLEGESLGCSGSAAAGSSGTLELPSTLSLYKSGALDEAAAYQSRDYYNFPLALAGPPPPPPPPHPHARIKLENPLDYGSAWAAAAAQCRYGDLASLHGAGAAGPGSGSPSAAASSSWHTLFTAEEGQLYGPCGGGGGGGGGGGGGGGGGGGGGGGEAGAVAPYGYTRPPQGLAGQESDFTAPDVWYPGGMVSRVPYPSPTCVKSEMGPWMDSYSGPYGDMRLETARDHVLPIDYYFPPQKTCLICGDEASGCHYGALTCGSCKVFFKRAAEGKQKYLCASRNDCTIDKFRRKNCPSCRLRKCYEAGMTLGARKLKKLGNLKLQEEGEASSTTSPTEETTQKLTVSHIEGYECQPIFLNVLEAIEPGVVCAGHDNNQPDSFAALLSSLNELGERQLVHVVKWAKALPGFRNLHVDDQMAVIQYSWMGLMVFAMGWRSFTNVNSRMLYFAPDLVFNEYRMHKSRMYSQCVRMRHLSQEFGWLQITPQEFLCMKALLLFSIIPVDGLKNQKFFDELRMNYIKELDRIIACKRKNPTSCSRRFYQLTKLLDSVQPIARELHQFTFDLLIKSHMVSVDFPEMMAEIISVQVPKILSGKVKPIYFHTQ
In short: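 Testing was done with the MDA-kb2 AR-luc line, a human breast carcinoma stably transfected with MMTV-luciferase containing AR and GR response elements. Cells were exposed 16 h at 37C before ONE-Glo luminescence detection.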

[18] = target: Androgen receptor (Homo sapiens) (UniProt P10275); experiment: qHTS assay to identify small molecule antagonists of the androgen receptor (AR) signaling pathway using the MDA cell line (AID 743042; active = well fitted curve in the direction sought with a large enough effect in the repeat runs; an effect the other way counts as inactive or inconclusive; note: nearly all actives have a fitted effect of over 55% in size)
In short: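 MDA-kb2 breast carcinoma cells carrying MMTV-luciferase (AR/GR responsive) were co-treated with compounds and the agonist R1881 for 16 h at 37C. Inhibition read as ONE-Glo luminescence; CellTiter-Fluor fluorescence measured in parallel for cytotoxicity.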

[19] = qHTS assay to identify small molecule antagonists of the estrogen receptor alpha (ER-alpha) signaling pathway using the BG1 cell line (AID 743080);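 note: BG1 cells stimulated with 17beta-estradiol alongside compound; series mostly up to about 70 µM; nearly all actives have a fitted effect of over 25% in size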
In short: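 Readout is ONE-Glo luminescence, taken 30 min at room temperature after reagent addition, preceded by a CellTiter-Fluor viability read; BG1-Luc-4E2 cells had received compound and 17beta-estradiol for 21.5 h at 37 C.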

[20] = target: Androgen receptor (Homo sapiens) (UniProt P10275); experiment: qHTS assay to identify small molecule agonists of the androgen receptor (AR) signaling pathway (AID 743036; active = well fitted activation curve with a large enough effect in the signal ratio in the repeat runs, with a control signal flat, not every such curve was filed as active; the % refers to the signal ratio)
In short: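 Following a 4 h settling period, AR-UAS-bla HEK293 cells were dosed with compounds for 16 h at 37C. A 2 h room-temperature incubation with LiveBLAzer B/G FRET substrate preceded the fluorescence measurement.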

Measured: Potency

c1ccc2c(c1)[I+]c1ccccc1-2
inactive: [2] | [3]
active: [1] 0.031 µM

Clc1nc(Cl)c(Cl)c(Cl)c1Cl
inactive: [4] | [5] | [6] | [7] | [8] | [9]

CN1CCC[C@@H]1Cc1c[nH]c2ccc(Nc3ncccc3[N+](=O)[O-])cc12
inactive: [1] | [2] | [10] | [3]

O=P(OC(CCl)CCl)(OC(CCl)CCl)OC(CCl)CCl
inactive: [11] | [4] | [5] | [12] | [6] | [7] | [8] | [9]

C/C=C(/C)C(=O)O[C@H]1C(C)=C2[C@H]([C@@H]1OC(=O)CCCCCCC)[C@@](C)(OC(C)=O)C[C@H](OC(=O)CCC)[C@@]1(O)[C@H]2OC(=O)[C@@]1(C)O
active: [1] 0.246 µM
inactive: [2] | [3]

Cc1ccc([N+](=O)[O-])cc1N
inactive: [11] | [5] | [6] | [7] | [8] | [9]

CNc1ccccc1
inactive: [13] | [5] | [6] | [7] | [8] | [9]

O=C(O)/C=C\C(=O)O
inactive: [11] | [13] | [4] | [14] | [15] | [6] | [7] | [8] | [9]

Clc1ccc(C(c2ccc(Cl)cc2)n2cc[n+](CC(OCc3ccc(Cl)cc3Cl)c3ccc(Cl)cc3Cl)c2)cc1 (stereo not drawn)
inactive: [2] | [3]
active: [1] 19.6 µM

OC(c1ccccc1)(c1ccccc1)C1CN2CCC1CC2 (stereo not drawn)
inactive: [16] | [13] | [18] | [19]
active: [17] 26.6 µM

COc1ccc2c(c1)C13CCCC[C@@H]1C(C2)N(C)CC3 (stereo partly drawn)
inactive: [16] | [13] | [19]

O=C1CCCCC1CN1CCCCC1 (stereo not drawn)
inactive: [11] | [16] | [13] | [20] | [17] | [18] | [19]

CCCCNCC(O)c1ccc(O)cc1 (stereo not drawn)
inactive: [11] | [16]

CCCCCCCCCC(=O)O[C@H]1CC[C@H]2[C@@H]3CCC4=CC(=O)CC[C@]4(C)[C@H]3CC[C@]12C
inactive: [16] | [19]

CCCCCc1cc(O)c2c(c1)OC(C)(C)[C@@H]1CCC(C)=C[C@@H]21
inactive: [20] | [17] | [18] | [19]

O=C1CN(O)C(c2ccccc2)=c2cc(Cl)ccc2=N1
inactive: [11] | [16] | [13] | [20] | [17] | [18]

CCC1(c2cnc[nH]2)Cc2ccccc2C1
inactive: [19] | [14] | [15] | [6] | [7] | [8] | [9]

CCOc1ccc2c3c1O[C@H]1[C@@H](O)C=C[C@H]4[C@@H](C2)N(C)CC[C@@]341
inactive: [11] | [13] | [19]

CC(C)C[C@H](CN)CC(=O)O
inactive: [16] | [13] | [19]

[S]=[Sb](=[S])[S][Sb](=[S])=[S]
inactive: [11] | [16] | [13] | [19]

CN[C@H]1C[C@@H](N)[C@H](O)[C@@H](O[C@@H]2O[C@H](CO)[C@H](O)[C@@H]3OC4(O[C@H]23)O[C@H](C(N)CO)[C@H](O)[C@H](O)[C@H]4O)[C@@H]1O (stereo partly drawn)
inactive: [11]

[2H]C([2H])([2H])[C@H](N)Cc1ccccc1
inactive: [11] | [16] | [13] | [17] | [18] | [19]

O=C(CS(=O)C(c1ccccc1)c1ccccc1)NO (stereo not drawn)
inactive: [16] | [19]

O=C1CCO1
inactive: [13] | [20] | [17] | [18] | [19]
